Values without a mark were called inactive. The rule behind the calls is not given here.

The test in a line: P. aeruginosa biofilm formation inhibitors, primary screen, PAO1 strain, BacTiter-Glo luminescence, LB-PBS (AID 1144). The following applies: 12 h, higher = more signal.
`CC(C)[C@@H](OCc1ccccc1)[C@H](C)C=NOC[C@@H](O)COCc1ccco1`: the z-score is 0.117.
For `CC(C)(C)N1C(=O)[C@H]2[C@H]3[C@H](O)C=CC(=O)[C@@H]3CC[C@H]2C1=O`, the z-score is 0.0768.
Next, `CCOC(=O)[C@H](CC(C)C)NC(=O)CCC1CC(OC(=O)NCc2cccc3ccccc23)CC2(CCCC(COC(=O)NCCOC)O2)O1` (stereo partly drawn): -0.656; `Cc1ccc(S(=O)(=O)n2c3ccccc3c3nnc(C(=O)c4ccccc4)nc32)cc1`: -0.673.
Next, `CCN1C(=O)[C@H]2[C@H]3[C@H](O)[C@H](O)CC(=NOC[C@H]4O[C@H](c5ccccc5)C=C[C@@H]4Oc4ccc(OC)cc4)[C@@H]3CC[C@H]2C1=O`: 1.13; `Cc1cc2c(c(=O)o1)[C@@H](O)[C@H]1O[C@H]1C2=O`: 0.0297.
For the compound `C#CCCCON=C1C[C@@H](O)[C@@H](O)[C@@H]2[C@@H]3C(=O)N(c4cccc(Oc5ccccc5)c4)C(=O)[C@@H]3CC[C@H]12`, the z-score is 0.0591.
For `CC(CCN1CCc2nc(-c3ccccc3)c(-c3ccccc3)cc2C1)=NOC[C@@H](O)[C@H]1O[C@@H]2OC(C)(C)O[C@@H]2[C@H]1O`, the z-score was 0.306.
In the case of `CC(CCN1CCc2nc(-c3ccccc3)c(-c3ccccc3)cc2C1)=NOC[C@@H](O)COCc1ccco1`, the z-score was -0.255.
The same measure for `CSCC[C@@H]1NC(=O)CC=C[C@@H](C)COC(=O)[C@@H](C)COC1=O`: 0.117; for `CC(=O)Nc1ccc([C@@H]2N[C@H](C(=O)O)CC[C@H]2C)cc1`: -1.51.
For `C#CCCCON=C1[C@H]2CCn3c(=O)n(-c4ccccc4)c(=O)n3[C@H]2[C@H](O)[C@@H]2O[C@H]12`, the z-score was 0.423.
The same measure for `COC(=O)[C@@H]1CC[C@H](C)[C@@H](c2ccc(C)cc2)N1C(=O)c1ccc(C=NOC[C@@H](C)[C@H](OCc2ccccc2)C(C)C)cc1`: 0.978.
With `CCOC(=O)[C@H](Cc1ccccc1)NC(=O)CCC1CC(OC(=O)NCc2cccc3ccccc23)CC2(CCCC(COC(=O)NCCC(C)C)O2)O1` (stereo partly drawn), the z-score is -0.863.
On to `C=CC[C@@H]1C=C[C@H](ON=C2[C@H]3CCn4c(=O)n(-c5ccccc5)c(=O)n4[C@H]3[C@H](O)[C@@H]3O[C@H]23)[C@@H](CO)O1`, for which the z-score was -0.0199.
With `CCOC(=O)[C@H](CC(C)C)NC(=O)CCC1CC(OC(=O)NCc2cccc3ccccc23)CC2(CCCC(COC(=O)NCCOc3ccccc3)O2)O1` (stereo partly drawn), the z-score was -0.477.
The same measure for `C[C@@H](c1ccccc1)N1C(=O)[C@H]2[C@H]3[C@H](O)[C@H](O)CC(=NOCc4ccccc4)[C@H]3CC[C@H]2C1=O`: 0.576; for `CCCNC(=O)OC[C@H]1O[C@H](CCON=C(C)CCN2CCc3nc(CC)c(CC)cc3C2)C=C[C@@H]1Oc1ccc(OC)cc1`: -0.546.
The same measure for `CCCNC(=O)OC[C@H]1O[C@H](CCON=C(C)C)C=C[C@@H]1Oc1ccc(OC)cc1`: -0.523; for `CC(=O)O[C@H]1C2=CO[C@H](C)[C@H]3[C@H]4C5=C([C@H](O)[C@H]6O[C@H]6C5=O)[C@H](OC4C)[C@@]23C(=O)[C@@H]2O[C@@H]21` (stereo partly drawn): 0.298.
Next, `C=CC[C@@H]1C=C[C@H](ON=C[C@@H](C)[C@H](OCc2ccccc2)C(C)C)[C@@H](CO)O1`: 0.787; `COC(=O)CC=C[C@@H](C)[C@@H](C=NOC(C)CN1CCCc2nc(C)c(C)cc21)OC` (stereo partly drawn): 0.764.
Take `CC(CCN1CCCCc2nc(C)c(C)cc21)=NOC[C@@H](C)[C@H](OCc1ccccc1)C(C)C`: the z-score was -0.4.
For `CON=C(C)CCC(=O)OC[C@H]1O[C@H](c2ccccc2)C=C[C@@H]1Oc1ccc(OC)cc1`, the z-score was -0.38.
For `CON=CC[C@@H]1C=C[C@H](OC(C)=O)[C@@H](COC(C)=O)O1`, the z-score was 0.667.
Regarding `Cn1c(=O)n2n(c1=O)[C@H]1[C@H](O)[C@@H]3O[C@@H]3C(=O)[C@H]1CC2`, the z-score was 0.0513.
Next, `COc1ccc(COC(=O)NN=C2C[C@@H](O)[C@@H](O)[C@@H]3[C@@H]4C(=O)N(Cc5ccccc5)C(=O)[C@@H]4CC[C@H]23)cc1`: 0.43; `C#CCCCON=C1C[C@@H](O)[C@@H](O)[C@@H]2[C@@H]3C(=O)N(C(C)(C)C)C(=O)[C@@H]3CC[C@@H]12`: 0.945.

For the origin of these results see PubChem BioAssay.
